Measured values from PubChem BioAssay (NCATS).
Records with an inconclusive call do not appear. The source made the active and inactive calls. Calls come from the whole dose curve; as a rule, active = well fitted curve in the direction sought with a large enough effect; inconclusive = small, poorly fitted or top-dose-only effect, or another doubt; inactive = no such curve, though single readings can be large; an effect the other way counts as inactive or inconclusive.

Columns and labels:
[1] = Quantitative High-Throughput drug screen in 47 multiple myeloma cell lines against the NCATS MIPE library collection: KMS27_JCRB cell viability assay (AID 1918970); note: nearly all actives have a fitted effect of over 30% in size
Summary of the method: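 CellTiter-Glo luminescence after 48 h drug exposure at 37 °C; 500 cells/well, 1536-well format, pin-tool compound addition; DMSO = 100%, media-only = 0% viability.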

[2] = Quantitative High-Throughput drug screen in 47 multiple myeloma cell lines against the NCATS MIPE library collection: KMS12BM_JCRB cell viability assay (AID 1918971); note: nearly all actives have a fitted effect of over 35% in size
Summary of the method: (§1)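 Steps: seed 500 cells per well; pin-transfer MIPE 4.0 library; incubate 48 h at 37C, 5% CO2, humidified; add CellTiter-Glo, 5 min room temperature; read luminescence.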

[3] = Quantitative High-Throughput drug screen in 47 multiple myeloma cell lines against the NCATS MIPE library collection: KMS12PE_JCRB cell viability assay (AID 1918972); note: nearly all actives have a fitted effect of over 30% in size
Summary of the method: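 CellTiter-Glo ATP luminescence gave viability after 48 h compound treatment at 37C of 500 multiple myeloma cells per well. Normalisation used DMSO-only wells as 100% and media-only wells as 0% viability; primary qHTS of approved and investigational drugs.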

[4] = Quantitative High-Throughput drug screen in 47 multiple myeloma cell lines against the NCATS MIPE library collection: KMS20_JCRB cell viability assay (AID 1918973); note: nearly all actives have a fitted effect of over 45% in size
Summary of the method: (§2)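 CellTiter-Glo luminescence (ATP) after 48 h compound exposure, 37C/5% CO2; 500 cells/well; MIPE 4.0 approved/investigational drugs pinned in; DMSO = 100%, media only = 0% viability.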

[5] = Quantitative High-Throughput drug screen in 47 multiple myeloma cell lines against the NCATS MIPE library collection: MMM1_PLB cell viability assay (AID 1918976); note: nearly all actives have a fitted effect of over 35% in size
Summary of the method: (§3)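 ATP-based CellTiter-Glo luminescence after 48 h drug exposure (37 °C, 5% CO2) of 500 myeloma cells per well. DMSO-only wells set 100% viability, media-only wells 0%; MIPE 4.0 library added by pin tool.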

[6] = Quantitative High-Throughput drug screen in 47 multiple myeloma cell lines against the NCATS MIPE library collection: MM1S_ATCC cell viability assay (AID 1918980); note: nearly all actives have a fitted effect of over 45% in size
Summary of the method: as §3

[7] = Quantitative High-Throughput drug screen in 47 multiple myeloma cell lines against the NCATS MIPE library collection: OCIMY7_PLB cell viability assay (AID 1918987); conditions: OCI-MY7 myeloma viability, CellTiter-Glo ATP, 48 h; viability (% of DMSO): at 45.8 µM (top of the series); note: nearly all actives have a fitted effect of over 65% in size
Summary of the method: as §3

[8] = Quantitative High-Throughput drug screen in 47 multiple myeloma cell lines against the NCATS MIPE library collection: OCIMY5_PLB cell viability assay (AID 1918988); note: nearly all actives have a fitted effect of over 65% in size
Summary of the method: as §3

[9] = Quantitative High-Throughput drug screen in 47 multiple myeloma cell lines against the NCATS MIPE library collection: NCIH929_DSMZ cell viability assay (AID 1918978); note: nearly all actives have a fitted effect of over 35% in size
Summary of the method: as §3

[10] = Quantitative High-Throughput drug screen in 47 multiple myeloma cell lines against the NCATS MIPE library collection: OCIMY1_PLB cell viability assay (AID 1918979); note: nearly all actives have a fitted effect of over 35% in size
Summary of the method: as §3

[11] = Quantitative High-Throughput drug screen in 47 multiple myeloma cell lines against the NCATS MIPE library collection: LP1_DSMZ cell viability assay (AID 1918982); note: nearly all actives have a fitted effect of over 35% in size
Summary of the method: as §3

[12] = Quantitative High-Throughput drug screen in 47 multiple myeloma cell lines against the NCATS MIPE library collection: L363_DSMZ cell viability assay (AID 1918984); note: nearly all actives have a fitted effect of over 40% in size
Summary of the method: as §3

[13] = Quantitative High-Throughput drug screen in 47 multiple myeloma cell lines against the NCATS MIPE library collection: KMS34_JCRB cell viability assay (AID 1918985); note: nearly all actives have a fitted effect of over 40% in size
Summary of the method: as §3

[14] = Quantitative High-Throughput drug screen in 47 multiple myeloma cell lines against the NCATS MIPE library collection: KMS21BM_JCRB cell viability assay (AID 1918974); conditions: ATP luminescence, 48 h; viability: at 45.8 µM (top of the series) unless noted
Summary of the method: as §2

[15] = Quantitative High-Throughput drug screen in 47 multiple myeloma cell lines against the NCATS MIPE library collection: MOLP8_DSMZ cell viability assay (AID 1918977); note: nearly all actives have a fitted effect of over 45% in size
Summary of the method: as §3

[16] = Quantitative High-Throughput drug screen in 47 multiple myeloma cell lines against the NCATS MIPE library collection: KMS26_JCRB cell viability assay (AID 1918975); note: nearly all actives have a fitted effect of over 45% in size
Summary of the method: as §1

[17] = Quantitative High-Throughput drug screen in 47 multiple myeloma cell lines against the NCATS MIPE library collection: MM1R_ATCC cell viability assay (AID 1918981); note: nearly all actives have a fitted effect of over 35% in size
Summary of the method: as §3

[18] = Quantitative High-Throughput drug screen in 47 multiple myeloma cell lines against the NCATS MIPE library collection: KMS28PE_JCRB cell viability assay (AID 1918983); note: nearly all actives have a fitted effect of over 35% in size
Summary of the method: as §3
Potency is the fitted concentration of half-maximal effect.

In the case of CC=CC[C@@H](C)C(=O)[C@H]1C(=O)N[C@@H](C(C)C)C(=O)N(C)CC(=O)N(C)[C@@H](CC(C)C)C(=O)N[C@@H](C(C)C)C(=O)N(C)[C@@H](CC(C)C)C(=O)N[C@@H](C)C(=O)N[C@H](C)C(=O)N(C)[C@@H](CC(C)C)C(=O)N(C)[C@@H](CC(C)C)C(=O)N(C)[C@@H](C(C)C)C(=O)N1C, the Potency [1] is reported as 4.69 µM (active), the Potency [2] is reported as 23.5 µM (active) and the Potency [3] is reported as “inactive”. The Potency [4] was 1.32 µM (active), the Potency [5] was 5.26 µM (active) and the Potency [6] was 16.6 µM (active). The Potency [7] was 16.6 µM (active) and the Potency [8] was 23.5 µM (active).

For N#CC1(c2ccc(NC(=O)c3cccnc3NCc3ccncc3)cc2)CCCC1, the Potency [1] was “inactive”, the Potency [2] was 23.5 µM (active) and the Potency [3] was 0.469 µM (active). For the same molecule, the Potency [5] was 18.7 µM (active), the Potency [9] was “inactive” and the Potency [10] was “inactive”. The Potency [6] was “inactive”, the Potency [11] was 16.6 µM (active) and the Potency [12] was “inactive”. The Potency [13] was “inactive”.

In the case of O=C1NC(=O)C(=Cc2ccc(-c3ccc(F)cc3)o2)S1, the Potency [1] is reported as “inactive”, the Potency [3] is reported as 4.18 µM (active) and the Potency [14] is reported as 2.09 µM (active). For the same molecule, the Potency [5] was 11.8 µM (active), the Potency [15] was “inactive” and the Potency [12] was 3.72 µM (active). For the same molecule, the Potency [7] was 20.9 µM (active).

For COc1cccc([C@@H](C)NCCCc2ccccc2Cl)c1, the Potency [2] was “inactive”, the Potency [14] was 16.6 µM (active) and the Potency [16] was “inactive”. The Potency [15] was “inactive”, the Potency [10] was “inactive” and the Potency [17] was “inactive”. The Potency [11] was “inactive”, the Potency [18] was “inactive” and the Potency [13] was “inactive”. The Potency [8] was “inactive”.

For CC(C)OC(=O)C(C)(C)Oc1ccc(C(=O)c2ccc(Cl)cc2)cc1, the Potency [2] was 13.2 µM (active), the Potency [16] was 11.8 µM (active) and the Potency [5] was 18.7 µM (active). For the same molecule, the Potency [6] was “inactive”, the Potency [18] was 16.6 µM (active) and the Potency [12] was “inactive”. The Potency [7] was “inactive”.

In the case of O=C(O)c1cc(O)c2c(c1)C(=O)c1cccc(O)c1C2=O, the Potency [3] is reported as “inactive”, the Potency [5] is reported as 2.15 µM (active) and the Potency [15] is reported as 38.2 µM (active). For the same molecule, the Potency [9] was “inactive”, the Potency [10] was “inactive” and the Potency [6] was “inactive”. For the same molecule, the Potency [18] was 30.3 µM (active) and the Potency [8] was 48.1 µM (active).

With CCC(=O)O[C@]1(C(=O)CO)CC[C@H]2[C@@H]3CCC4=CC(=O)CC[C@]4(C)[C@@H]3CC[C@@]21C the Potency [1] was “inactive”, the Potency [3] was “inactive” and the Potency [9] was “inactive”. The Potency [10] was “inactive”, the Potency [11] was 5.26 µM (active) and the Potency [18] was “inactive”. For the same molecule, the Potency [13] was 0.0017 µM (active).

With CC1(C)O[C@H]2C[C@@H]3[C@H]4CCC5=CC(=O)C=C[C@]5(C)[C@@]4(F)[C@@H](O)C[C@]3(C)[C@]2(C(=O)CO)O1 the Potency [3] was “inactive”, the Potency [16] was “inactive” and the Potency [9] was 26.4 µM (active). The Potency [10] was “inactive”, the Potency [6] was 0.0132 µM (active) and the Potency [18] was “inactive”. The Potency [13] was 0.0118 µM (active).

In the case of CON=C(C(=O)N[C@@H]1C(=O)N2C(C(=O)OCOC(=O)C(C)(C)C)=C(C=Cc3scnc3C)CS[C@H]12)c1csc(N)n1, the Potency [2] is reported as “inactive”, the Potency [4] is reported as “inactive” and the Potency [15] is reported as “inactive”. The Potency [9] was 20.9 µM (active), the Potency [17] was 18.7 µM (active) and the Potency [11] was “inactive”. The Potency [8] was “inactive”.

For Clc1ccc(COC(Cn2ccnc2)c2ccc(Cl)cc2Cl)cc1 (stereo not drawn), the Potency [3] was 23.5 µM (active) and the Potency [15] was “inactive”.

With CCOc1ccc(Nc2nc(-c3c(C)nc4ccccn34)cs2)cc1 the Potency [2] was 0.0066 µM (active), the Potency [3] was 0.003 µM (active) and the Potency [4] was “inactive”. For the same molecule, the Potency [16] was 0.332 µM (active), the Potency [5] was 20.9 µM (active) and the Potency [9] was 0.0526 µM (active). The Potency [17] was 0.0059 µM (active), the Potency [18] was 0.0059 µM (active) and the Potency [13] was 0.0033 µM (active). For the same molecule, the Potency [8] was 0.0026 µM (active).

For Clc1cc(Cl)cc(CNc2ncncc2-c2ccc3c(c2)OCO3)c1, the Potency [1] was 18.7 µM (active), the Potency [15] was “inactive” and the Potency [7] was 4.69 µM (active). For the same molecule, the Potency [8] was 20.9 µM (active).

For NC(=O)c1cccc2[nH]c(-c3ccc([C@H]4CCCN4)cc3F)nc12, the Potency [1] was 23.5 µM (active), the Potency [10] was “inactive” and the Potency [11] was “inactive”. For the same molecule, the Potency [18] was “inactive”, the Potency [12] was 14.8 µM (active) and the Potency [8] was 20.9 µM (active).

In the case of c1cc(-c2sc(-c3ccncc3)c(-c3ccncc3)c2-c2ccncc2)ccn1, the Potency [1] is reported as 3.32 µM (active), the Potency [3] is reported as 2.96 µM (active) and the Potency [15] is reported as “inactive”. For the same molecule, the Potency [9] was 8.33 µM (active), the Potency [6] was 26.4 µM (active) and the Potency [11] was “inactive”. The Potency [18] was “inactive”, the Potency [12] was 3.32 µM (active) and the Potency [13] was “inactive”. For the same molecule, the Potency [7] was 5.26 µM (active).

With CN(C)Cc1cccc(N=C(c2ccccc2)c2c(O)[nH]c3cc(C(=O)N(C)C)ccc23)c1 the Potency [3] was 16.6 µM (active), the Potency [14] was 9.35 µM (active) and the Potency [9] was 18.7 µM (active). The Potency [10] was “inactive”, the Potency [6] was 16.6 µM (active) and the Potency [17] was 4.69 µM (active). For the same molecule, the Potency [18] was 18.7 µM (active), the Potency [12] was 8.33 µM (active) and the Potency [7] was 0.935 µM (active). For the same molecule, the Potency [8] was 10.5 µM (active).

With O=C1NC(=O)C(=Cc2cccc(C(F)(F)F)c2)S1 the Potency [2] was 20.9 µM (active), the Potency [14] was 8.33 µM (active) and the Potency [5] was 23.5 µM (active). For the same molecule, the Potency [15] was “inactive”, the Potency [17] was “inactive” and the Potency [11] was “inactive”. For the same molecule, the Potency [13] was “inactive” and the Potency [8] was 26.4 µM (active).

In the case of Cc1c[nH]c(C=C2C(=O)Nc3ccccc32)c1CCC(=O)O, the Potency [9] is reported as “inactive”, the Potency [18] is reported as 23.5 µM (active) and the Potency [12] is reported as “inactive”. For the same molecule, the Potency [8] was 20.9 µM (active).

For Cc1cccc(Nc2nc(-c3ccncc3)cs2)c1, the Potency [1] was 18.7 µM (active), the Potency [3] was 14.8 µM (active) and the Potency [12] was 18.7 µM (active).

In the case of CN[C@@H](C)C(=O)N[C@H]1CN(C(=O)CC(C)C)CC[C@H]2CC[C@@H](C(=O)NC(c3ccccc3)c3ccccc3)N2C1=O, the Potency [2] is reported as 26.4 µM (active), the Potency [3] is reported as 3.72 µM (active) and the Potency [15] is reported as “inactive”. The Potency [9] was 11.8 µM (active), the Potency [6] was 9.35 µM (active) and the Potency [17] was 14.8 µM (active). The Potency [7] was 10.5 µM (active) and the Potency [8] was 20.9 µM (active).

With CN(C)C1CCN(C(=O)c2ccc(NC(=O)Nc3nc(N4CCOCC4)nc(N4CCOCC4)n3)cc2)CC1 the Potency [2] was 0.0083 µM (active), the Potency [3] was 0.105 µM (active) and the Potency [4] was 0.105 µM (active). For the same molecule, the Potency [16] was 0.0209 µM (active), the Potency [5] was 0.0235 µM (active) and the Potency [10] was 5.9 µM (active). The Potency [6] was 0.0332 µM (active), the Potency [17] was 0.0418 µM (active) and the Potency [18] was 0.0132 µM (active). For the same molecule, the Potency [13] was 0.132 µM (active), the Potency [7] was 5.26 µM (active) and the Potency [8] was 0.0418 µM (active).
